# Screening data (PubChem BioAssay)
# ELG1 genotox – induces genotoxicity in HEK293T cells with luciferase-tagged ELG1; AID 504466; 330,000 tested, 1.3% active; HEK293T ELG1-luciferase reporter, luminescence, 16 h; Potency, µM (doses to about 46 µM), for the others: top-dose activity change, positive = activation, usual class: activators; also: % of control where 0% means no effect; nearly all actives have a fitted effect of over 60% in size
#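 ELG1-luciferase HEK293T cells, 2,000/well; compound pinned in; 16 hr, 37 °C, 5% CO2; ONE-Glo, 30 min RT; luminescence on CCD imager.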
# FLuc counter – firefly luciferase modulation, counter-screen for miR-21 project | Potency, µM (top dose mostly 57.5 µM), for inactives: top-dose activity change, negative = inhibition, actives largely listed as inhibitors | 360,000 tested, 6.9% active | purified FLuc, Km substrates, luminescence inhibition;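 also: plate controls were vehicle for no effect and reference inhibitor for full effect; nearly all actives have a fitted effect of over 55% in size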
# Target sequence (P08659 whole entry, looked up): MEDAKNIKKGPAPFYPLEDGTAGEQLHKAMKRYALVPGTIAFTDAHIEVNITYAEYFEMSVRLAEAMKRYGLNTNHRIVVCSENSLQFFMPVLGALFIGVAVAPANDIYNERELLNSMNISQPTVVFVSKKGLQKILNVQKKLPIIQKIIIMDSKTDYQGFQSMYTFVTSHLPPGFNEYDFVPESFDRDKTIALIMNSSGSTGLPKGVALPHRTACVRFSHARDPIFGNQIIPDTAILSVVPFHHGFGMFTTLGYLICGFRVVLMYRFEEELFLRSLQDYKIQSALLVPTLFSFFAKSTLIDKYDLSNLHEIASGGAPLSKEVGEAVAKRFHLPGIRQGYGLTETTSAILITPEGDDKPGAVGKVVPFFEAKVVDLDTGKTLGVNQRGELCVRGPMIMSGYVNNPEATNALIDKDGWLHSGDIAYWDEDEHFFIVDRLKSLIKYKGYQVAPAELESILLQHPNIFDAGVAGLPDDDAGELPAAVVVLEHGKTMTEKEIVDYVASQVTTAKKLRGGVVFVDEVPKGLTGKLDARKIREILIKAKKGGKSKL
#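 Purified P. pyralis luciferase, 10 nM final, with Km-level 10 uM D-luciferin and 10 uM ATP in 50 mM Tris acetate pH 7.5, 10 mM Mg acetate, 0.01% Tween-20, 0.05% BSA; 6-point qHTS titration about 60 µM downward; luminescence read.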
# Rab9 prom act – activators of Rab9 promoter | Huh7 Rab9 promoter-luciferase reporter, luminescence, 24 h | Potency, µM (series often up to 9.22 µM), for the others: at the top dose activation, negative = inhibition, usual class: activators | 320,000 tested, 2.8% active | AID 485297; also: % of control where 0% means no effect; nearly all actives have a fitted effect of over 60% in size
#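 Luciferase signal after 10 min detection reagent at ambient indicates Rab9 promoter upregulation; stably transfected Huh7 cells were treated 24 h with compound in DMSO at 37 °C, 5% CO2.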
# NPC1 prom act – NPC1 promoter activation. Potency, µM (top dose mostly 9.22 µM), without a hit: at the top dose activation, actives largely listed as activators. 320,000 tested, 2.4% active. Huh7 NPC1 promoter luciferase reporter, 24 h; also: % of control where 0% means no effect; nearly all actives have a fitted effect of over 60% in size
#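 Luminescence from an NPC1 promoter-driven luciferase reporter in stably transfected Huh7 cells was measured after 24 h compound treatment at 37 °C, followed by 10 min ambient incubation with luciferase detection reagent.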
# SMN2 splice up – increases expression of the SMN2 splice variant; HEK293 SMN2-luciferase splicing reporter, luminescence, 30-36 h; Potency, µM (top dose mostly 46.1 µM), without a hit: at the top dose activity change, positive = activation, actives largely listed as activators; 210,000 tested, 2.8% active; AID 1458; also: % of control where 0% means no effect; nearly all actives have a fitted effect of over 55% in size
#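 qHTS luciferase splicing reporter: luminescence rises when SMN2 exon 7 is included in transfected HEK293 cells. Compound exposure lasted 30-36 h at 37C, with 4.5 mM final sodium butyrate as control, followed by a ONE-Glo read.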
# An asterisk follows results filed as active; ? = inconclusive; . = not tested or not shown; ! = not active in a repeat; [ ] = another dose, or the depositor's remark. This is a sample that favours compounds with a hit; in the whole collection about 7.4% have one here. Calls follow the shape of the dose curve; as a rule, active = well fitted curve in the direction sought with a large enough effect; inconclusive = small, poorly fitted or top-dose-only effect, or another doubt; inactive = no such curve, though single readings can be large; an effect the other way counts as inactive or inconclusive. Potency is read from the fitted curve at half-maximal effect.
SMILES,ELG1 genotox,FLuc counter,Rab9 prom act,NPC1 prom act,SMN2 splice up
Nn1c(SCc2ccccc2)nc2c(cnn2-c2ccccc2)c1=O,?,11µM*,3.2µM*,?,13µM*
CC(C)n1nccc1N(Cc1ccc(Br)cc1)S(=O)(=O)c1ccccc1,-15%,0%,-1%,-2%,.
COc1ccccc1N1CCN(C(=O)Nc2cccc(Cl)c2)CC1,8%,?,1%,13%,-17%
CCc1ccc2c(c1)c1nc(C)sc1n2CC(=O)OC,-4%,12µM*,-2%,1%,-13%
COc1cc(NC(=O)c2ccccc2Cl)c(OC)cc1NC(=O)CN1CCCCC1,0%,-7%,-1%,-1%,.
Oc1ccc(/C=N/NC(=S)Nc2cccnc2)cc1,?,6.7µM*,?,3.2µM*,.
COc1ccc(C2=NNC(c3cccs3)=Nc3ccc(OC)cc32)cc1,-4%,15µM*,10%,0%,15%
O=C(CCCc1ccccc1)Nc1ccc(Br)cc1F,?,?,25%,?,.
CN(Cc1ccccc1)C(=O)COC(=O)c1cc(=O)c2ccccc2o1,5%,.,.,.,.
COC(=O)c1cc(NC(=O)COC(=O)CN2C(=O)C3CC=CCC3C2=O)cc(C(=O)OC)c1 (stereo not given),?,-1%,-8%,-4%,.
Cc1cccc(NC(=O)c2cc(-c3ccc4c(c3)OCCO4)on2)c1,.,0.19µM*,.,.,.
O=c1oc(Nc2cccc(Cl)c2)nc2ccccc12,13µM*,-25%,0.79µM*,2.8µM*,11µM*
CC1=CC2C(=O)c3cccc(O)c3C(=O)C2C(O)=C1 (stereo not given),.,.,.,.,-4%
O=C(COC(=O)C1CCN(S(=O)(=O)c2cccs2)CC1)Nc1ccccc1,0%,-2%,1%,-5%,10%
Cc1cc(C(F)(F)F)n(-c2nc(C(=O)NNS(=O)(=O)c3ccccc3[N+](=O)[O-])cs2)n1,1%,-19%,1%,-5%,.
CC(C)NC(=O)c1cc(-c2ccc(Br)cc2)on1,?,2.7µM*,1.6µM*,1.4µM*,20µM*
Cc1ccc(Nc2nc(N)nc(CCl)n2)cc1,17%,1.9µM*,-49%,-49%,.
O=C(NC(=S)Nc1cccc(Cl)c1N1CCCCC1)c1ccco1,0%,7%,1%,-4%,-18%
O=C(O)CCSc1ncnc2nc[nH]c12,.,.,.,.,-11%[9.22 µM]
CCCn1c(=O)sc2cc(NC(=O)c3ccccc3OCC)ccc21,.,5%,.,.,-9%
O=C(COC(=O)CCOc1ccccc1)Nc1ccc(Cl)cn1,0%,-2%,2%,-2%,32%
CCOc1cccc2cc(-c3cn4cc(C)ccc4n3)c(=O)oc12,?,0.12µM*,0.56µM*,0.63µM*,2.8µM*
Cc1c(OCc2ccc([N+](=O)[O-])cc2)ccc2c3c(c(=O)oc12)CCC3,?,?,1µM*,1.1µM*,5.6µM*
Oc1ccccc1-c1ccn[nH]1,3%,.,.,.,.
CSc1nnc2[nH]c(=O)cc(C)n12,.,7%,.,.,.
SMILES,ELG1 genotox,FLuc counter,Rab9 prom act,NPC1 prom act,SMN2 splice up
N/C(=N\OC(=O)COc1ccc(Cl)cc1)c1cccnc1,9%,?,1%,4%,19%
COc1cccc(C(=O)/C=C/c2ccc(N3CCCCC3)c([N+](=O)[O-])c2)c1,11%,8.5µM*,-2%,-1%,-20%
COc1ccc(N/N=C(/N=Nc2nc(C)cc(=O)[nH]2)c2ccccc2)cc1,2.6µM*,4.3µM*,-9%,?,-62%
O=C(/C=C/c1ccc(N2CCCCC2)c([N+](=O)[O-])c1)c1ccc(S(=O)(=O)N2CCCC2)cc1,18%,-5%,-6%,-7%,-54%
C/C(=N/OC(=O)C1CC1)c1cc(-c2ccc(Cl)cc2)no1,?,5.4µM*,2.8µM*,?,.
COC(=O)C(Cc1c[nH]c2ccccc12)NC(=O)c1ccccc1Br (stereo not given),0%,4.3µM*,-1%,0%,.
Nc1ccccc1C(=O)Nc1ccc(Cl)cc1Cl,?,11µM*,2.5µM*,?,.
COc1ccc(/C=C2\SC(=S)N(CC(=O)OCC(=O)Nc3ccc([N+](=O)[O-])cc3OC)C2=O)cc1,3%,24µM*,13%,5%,5%
O=c1c2c(-c3ccccc3)csc2ncn1/N=C/c1c2ccccc2cc2ccccc12,-17%,-1%,3%,-1%,-15%
O=C(CSc1ncnc2nc[nH]c12)c1ccccc1,1%,21µM*,4µM*,2.8µM*,11µM*!
CCC(=O)N1CCc2cc(-c3csc(NC(=O)c4ccco4)n3)ccc21,-15%,?,22%,18%,.
CCCCN=C1NN=C(c2cccc([N+](=O)[O-])c2)CS1,?,?,11%,18%,30%
Oc1ccc(F)cc1-c1cc(-c2ccc3c(c2)OCCO3)n[nH]1,?,2.4µM*,1.8µM*,3.2µM*,13µM*
O=C(c1cc(-c2cccc(Cl)c2)nc2ccccc12)N1CCN(c2ccccn2)CC1,-22%,19µM*,11%,5%,.
COc1cc(NC(=O)NC2Cc3ccccc3C2)cc(OC)c1,8%,17µM*,15%,5%,.
CCn1c(NCc2ccc(OC)c(OC)c2)nc2ccccc21,.,-6%,.,.,-39%
Cc1cnc(C(=O)Nc2ccc(C(C)C)cc2)cn1,?,8.5µM*,1.3µM*,3.5µM*,10µM*
CC1(C)CC(NC(=O)c2ccccc2F)CC(C)(C)N1,-5%,5%,-2%,2%,.
Cc1nc(SCC(=O)Nc2ccc(Cl)cc2C(F)(F)F)[nH]c(=O)c1Cc1ccccc1,.,?,.,.,-2%
O=C(O)CNC(=O)/C=C/c1ccc(Cl)cc1Cl,-6%,24µM*,6%,-3%,-5%
CCOc1ccc(NC(=S)Nc2ccc(F)cc2)cc1,-1%,?,8%,2%,.
CCc1cccc(NC(=O)Cn2c(C(=O)OC)cc3occc32)c1,.,-8%,.,.,-10%
O=C(O)COc1ccc(/C=N/NC(=O)/C(=C/C=C/c2ccccc2)NC(=O)c2ccccc2)cc1,-3%,21µM*,0%,1%,.
COc1cc(/C=C/c2noc(-c3ccccc3O)n2)ccc1OC(C)=O,13µM*,12µM*,?,?,.
O=C(Nc1ccc2nc3ccccc3nc2c1)c1ccccc1,?,1.7µM*,0.56µM*,1.4µM*,4µM*
SMILES,ELG1 genotox,FLuc counter,Rab9 prom act,NPC1 prom act,SMN2 splice up
CCOC(=O)CSc1ccc(-c2nc3cc(C)c(C)cc3[nH]2)cn1,?,1.1µM*,?,?,9%
COc1ccc(-c2csc(NC3CCCCC3)n2)c(OC)c1,?,24µM*,23%,20%,.
CCCCCCOc1ccc(/C(N)=N/O)cc1,?,12µM*,1.6µM*,2.5µM*,26%
COc1ccc(NC(=O)Cn2c(=O)n(-c3ccc(C)cc3)c(=O)c3c2c2cc(C)ccc2n3C)cc1,.,-4%,.,.,.
O=C(Nc1ccc(Cl)cc1)c1cnn2c1NC(c1ccccc1)=CC2c1ccccc1 (stereo not given),.,1%,.,.,.
CCN(CC)C(=O)c1sc(NC(=O)c2c(OC)cccc2OC)c(C#N)c1C,0%,-16%,-1%,0%,15%
